Only some compounds are listed: those with a hit (about 1.8% of all), similar ones and a draw of the others.
Akt phos inh: HTS Assay for Inhibitors of Akt Phophorylation: Primary Screen. Neuro2A IGF-stimulated pAkt S473 HTRF, 20 min; active compounds read low. activity change, % for hits at 50 µM. 360,000 compounds, 0.32% hits. AID 651550, 2012; in the data active = activity change below about -80%; inconclusive = mostly about -51% to -80%
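Neuro2A cells in DMEM with 0.5% FBS, overnight at 37 deg C, given compound at single 50 µM final, then IGF (6 nM final) for 20 min at 37 deg C. Lysed; phospho-Akt Ser473 by HTRF after 24 h, 665/615 ratio.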
Six1-Eya2 inh: qHTS Assay for Inhibitors of the Six1/Eya2 Interaction. AlphaScreen GST-Six1/His-Eya2 binding, biochemical; active compounds read low. activity change, % (concentration not given with the values). 360,000 compounds, 0.56% hits. AID 651725, 2012
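Homogeneous AlphaScreen proximity assay pairing GST-Six1 with His-tagged Eya2 (added as 5X mix: 250 nM and 500 nM) in 50 mM Tris pH 8.0, 300 mM NaCl, 1 mM TCEP. Glutathione donor and nickel acceptor beads; 1 h, 37 °C, dark.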
CtBP-E1A blk: qHTS Assay for Inhibitors of the CtBP/E1A Interaction; CtBP / adenovirus E1A interaction (AlphaScreen); AlphaScreen GST-E1A/His-CtBP binding, 1536-well; active compounds read low; activity change, % (concentration not given with the values); 340,000 compounds, 0.49% hits; AID 651724, 2012
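Steps: dispense buffer (Tris pH 8.0, NaCl 300 mM, TCEP 1 mM, BSA, Tween 20); add 5X protein mix (GST-E1A, His-CtBP, 125 nM each); pin 23 nL compound; 2 h at 37 °C, dark; add 5X beads (50 ug/mL); 1 h; read.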
PI5P4K alpha inh: qHTS for Inhibitors of phosphatidylinositol 5-phosphate 4-kinase (PI5P4K); PI5P4Kalpha enzyme, ADP-Glo luminescence, 60 min; active compounds read low; max response, %; 330,000 compounds, 1.2% hits; AID 652105, 2013; active = max response of -50% or lower; inconclusive = between -30% and -50%; inactive = -30% or higher; also: value at the top dose of about 77 µM
Target sequence (P48426 whole entry, looked up): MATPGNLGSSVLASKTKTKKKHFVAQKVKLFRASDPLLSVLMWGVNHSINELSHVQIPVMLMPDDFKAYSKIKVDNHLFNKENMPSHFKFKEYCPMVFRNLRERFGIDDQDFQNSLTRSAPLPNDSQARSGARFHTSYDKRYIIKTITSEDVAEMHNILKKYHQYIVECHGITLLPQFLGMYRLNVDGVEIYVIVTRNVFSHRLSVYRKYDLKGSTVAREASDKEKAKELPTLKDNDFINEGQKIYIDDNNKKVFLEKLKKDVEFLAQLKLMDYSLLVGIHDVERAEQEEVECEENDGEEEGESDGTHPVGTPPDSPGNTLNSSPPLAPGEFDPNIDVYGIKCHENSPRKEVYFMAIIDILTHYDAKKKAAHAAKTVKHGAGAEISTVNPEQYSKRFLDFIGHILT
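Compounds were pin-transferred onto PI5P4Kalpha and substrate in HEPES pH 7.4 buffer with EGTA, CHAPS and 5% DMSO. ATP (5 microM final) started the reaction, which ran 60 minutes at room temperature before ADP-Glo detection.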
PI4K2A block: qHTS for small molecular inhibitors of PI4K2A | purified PI4K2A, ADP-Glo luminescence, 1 h; active compounds read low | activity change, negative = inhibition, % at 76.9 µM | 420,000 compounds, 0.13% hits | AID 1346378, 2018; in the data active = activity change below about -50%; inconclusive = mostly about -30% to -49%;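 also: -100% = wells without enzyme as full effect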
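PI4K2A activity was measured by ADP-Glo luminescence: enzyme (4 ug/mL stock) and phosphatidylinositol (1.2 mM stock) in Tris pH 7.5/MgCl2/EGTA/Triton X-100 buffer were reacted with ATP (300 microM stock) for one hour at ambient temperature.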
Numbers without * were called inactive; i = inactive; ? = inconclusive; / = no result given. Rule as the data show it, unless noted: active = activity change below about -65%; inconclusive = mostly about -30% to -63%; inactive = weaker than that. Unless noted, % is scaled to controls: 0 for no effect and ±100 for the full control effect.

SMILES | Akt phos inh | Six1-Eya2 inh | CtBP-E1A blk | PI5P4K alpha inh | PI4K2A block
CC1(C)CC(=O)C2=C(C1)Nc1[nH]c(=S)[nH]c(=O)c1C2c1ccccc1 (configuration not stated) | i | -2 | 0 | -57* | 6
CN1CC(c2ccccn2)C2(SC(=S)N(Cc3ccccc3)C2=O)C12C(=O)Nc1ccccc12 (configuration not stated) | -84%* | -76* | -76* | / | 3
O=C(CCCCn1cnc2c(=S)nc[nH]c21)Nc1ccc(C(=O)O)c(O)c1 | i | -26 | -20 | -68* | -10
O=C(O)c1cc(O)c2c(c1)[C@@H]([C@H]1c3cc(C(=O)O)cc(O)c3C(=O)c3c(O[C@@H]4O[C@H](CO)[C@@H](O)[C@H](O)[C@H]4O)cccc31)c1cccc(O[C@@H]3O[C@H](CO)[C@@H](O)[C@H](O)[C@H]3O)c1C2=O | i | ? | 9 | -111* | -64*
CCCCn1c(=O)[nH]c(=O)c2c1nc(CN1C(=O)c3ccccc3S1(=O)=O)n2CCC | i | -2 | -1 | -3 | -7
CC(=O)Nc1ccc(NC(=O)C(=O)NCC(c2ccco2)N2CCc3ccccc32)cc1 (configuration not stated) | i | -6 | 0 | 7 | -5
CC1(CCC#N)N=C(SCCC#N)N(c2ccccc2)C1=O (configuration not stated) | -117%* | 5 | 1 | -2 | 0
Cc1[nH]n(-c2ccccc2)c(=O)c1/C=N/NC(=O)c1ccc(O)cc1O | i | -91* | / | -16 | -5
O=[N+]([O-])c1ccccc1Nc1ccccc1 | i | -67* | ? | -7 | 6
O=C(Cc1ccc(-n2c(=S)[nH]c3ccccc3c2=O)cc1)N1CCC(N2CCCCC2)CC1 | i | -4 | -3 | / | 1
Cc1ccc(/C=C/C(=O)O)cc1S(=O)(=O)N1CCCc2ccccc21 | i | 11 | -12 | -90* | -2
CN(C)c1ccc(C=NCCC2(c3ccccc3)CCOC(C)(C)C2)cc1 (configuration not stated) | i | 3 | 6 | 2 | -2
CCN(CC)S(=O)(=O)c1ccc(C(=O)NNC(=O)c2cccs2)cc1 | i | -1 | 4 | -26 | -2
C1CCC(Nc2nnnn2C2CCCCC2)CC1 | -104%* | 3 | 2 | 1 | 9
CCN1/C(=C/c2cc[n+](CCCS(=O)(=O)[O-])c3ccccc23)Sc2ccccc21 | i | 0 | -12 | -1 | 0
COc1ccc(C(=O)c2c[nH]c(C(=O)NCc3cccnc3)c2)cc1 | i | -3 | 13 | 1 | 0
Cc1cccc2c(N=O)c(O)[nH]c12 | i | -1 | -2 | -59* | 5
C/C(=N\NC(=O)c1ccccc1Cl)c1ccccn1 | i | -91* | / | -2 | 0
O=C1C=CC(=Nc2ccc3c(c2)C(=O)c2ccccc2-3)O1 | i | ? | ? | -58* | 0
Cc1ccc(/C=N\NC(=O)COc2ccc(C)cc2[N+](=O)[O-])cc1 | i | -1 | 2 | -7 | -4
COc1cccc(/C=N/NC(=O)c2cc(-c3cccn3C)n[nH]2)c1O | i | -90* | -90* | ? | -5
Cc1ccc(C(=O)O)cc1NC(=S)NC(=O)c1ccc([N+](=O)[O-])cc1Cl | i | -2 | 1 | -2 | 3
Oc1ccc(/C=N/N(Cc2ccccc2)c2ccccc2)c(O)c1O | i | -17 | -10 | -76* | -5
CCSc1nnc(NC(=O)c2cc3c(s2)CCCC3)s1 | -81%* | 4 | 8 | / | 1
CCn1c(SCc2nc3sc(C(=O)O)c(C)c3c(=O)[nH]2)nnc1-c1ccc(Cl)cc1 | i | -19 | 3 | -56* | 0
SMILES | Akt phos inh | Six1-Eya2 inh | CtBP-E1A blk | PI5P4K alpha inh | PI4K2A block
COC(=O)c1ccccc1NC(=O)COc1ccccc1[N+](=O)[O-] | i | -3 | 8 | -3 | 4
COc1cnc(-c2ccccn2)nc1N(C)C | i | -89* | -94* | -1 | -21
C/C(=N\NC(=O)c1ccc(Cl)c(Cl)c1)c1ccccn1 | i | ? | ? | -3 | 6
C=CCN1CCN(C(c2ccccc2)c2nnnn2CCC(C)C)CC1 (configuration not stated) | i | 12 | -5 | -59* | -5
O=C(NCc1ccc2c(c1)OCO2)c1cc2c(s1)CSC2 | i | -6 | 4 | -50* | -20
O=C(CC[C@H]1O[C@@H](n2ccc(=O)[nH]c2=O)[C@H](O)[C@@H]1O)NCCCc1ccccc1 | i | 2 | 1 | 5 | 2
O=CNc1cc(-c2cccc(O)c2)cn2c(-c3ccc(F)cc3)cnc12 | i | -7 | -29 | -72* | -9
O=C(Nc1ccc(N2CCN(C(=O)c3ccccc3)CC2)c(Cl)c1)c1ccc(Br)o1 | -86%* | -5 | 41 | / | 6
O=C(CCNS(=O)(=O)c1cccc2nsnc12)NCCC1=CCCCC1 | -111%* | 1 | -13 | / | 1
COc1ccc(C(=O)O/N=C(\C)c2ccccc2)cc1 | i | 9 | 4 | ? | -95*
O=c1[nH]c(/C=C/c2ccc(Cl)cc2Cl)c([N+](=O)[O-])c(=O)[nH]1 | i | -2 | / | -78* | -8
Cc1cccc(NC(=O)CN2C(=O)/C(=C3\SC(=S)N(CC4CCCO4)C3=O)c3ccccc32)c1 (configuration not stated) | i | 2 | / | 0 | -3
Cc1nc2c(nc1C)C(=O)c1ccccc1C2=O | i | -26 | ? | 0 | -56*
CCOc1ccc2nc(NC(=O)c3ccco3)sc2c1 | i | -2 | -3 | -5 | -9
COC(=O)C1C(O)=C(C=Nc2cccc3ccccc23)C(=O)CC1(C)C (configuration not stated) | i | 34 | -23 | 6 | -1
COc1ccc(CC(=O)Nc2nnc(SCc3ccccc3)s2)cc1S(=O)(=O)N1CCOCC1 | -110%* | -10 | 1 | -9 | 3
CC(=O)Nc1cccc(C(=O)NNC(=O)c2ccc(NS(=O)(=O)c3cccs3)cc2)c1 | i | -17 | 6 | 0 | -7
COC(=O)CCC(=O)OC1(C)C(=O)C=C2C=C(C3CC3)N(C3CC3)C=C2C1=O (configuration not stated) | i | 2 | 0 | -3 | ?
O=C(CSC1=NNC(c2ccccn2)S1)Nc1ccccc1 (configuration not stated) | i | -94* | -94* | -1 | -12
CC(=NNC(=O)c1ccc(NS(=O)(=O)c2ccc(Br)cc2)cc1)c1cccnc1 | i | -9 | -1 | -53* | -8
CCOc1ccc(Nc2nc3ccccc3c(=O)s2)cc1 | i | -14 | -9 | -6 | -9

Compound activity (PubChem BioAssay)
